According to article PMC7862700, “An all-to-all approach to the identification of sequence-specific readers for epigenetic DNA modifications on cytosine”:

What was measured:
Test in all cases: DAPPL (digital affinity profiling via proximity ligation, sequencing); 10 mM Tris-HCl pH 7.5, 50 mM NaCl, 1 mM DTT, 4% glycerol, room temperature, 30 min; GST-TFs on glutathione beads, 16-mer random dsDNA library, 0.1% formaldehyde crosslink after washing; high values mean tight binding
[1] = target: T1, FEV (Homo sapiens, UniProt Q99581 1-238); details: protein: recombinant; tags: N-terminal GST; dsDNA, one strand shown
T1 sequence: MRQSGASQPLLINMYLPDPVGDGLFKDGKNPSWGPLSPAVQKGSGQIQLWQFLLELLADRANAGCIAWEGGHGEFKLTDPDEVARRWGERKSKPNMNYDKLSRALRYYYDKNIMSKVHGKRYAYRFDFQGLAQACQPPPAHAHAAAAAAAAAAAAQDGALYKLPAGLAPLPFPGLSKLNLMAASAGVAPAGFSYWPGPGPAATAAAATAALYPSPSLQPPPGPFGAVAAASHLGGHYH
Summary of the method: (§1)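 Binding signal is each hexamer's read frequency for a factor divided by its frequency in the tag-only sample. The factors were GST-fused human transcription factors from yeast, captured on glutathione beads, DNA-barcoded and pooled with that sample. Pools were incubated with 200 nmole of a random double-stranded 16-mer DNA library in Tris/NaCl/DTT/glycerol buffer at room temperature for 30 min, then washed, crosslinked with 0.1% formaldehyde, proximity-ligated with BsaI/T4 ligase (1 h, 37 °C), PCR-amplified and sequenced on an Illumina NextSeq500.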

[2] = target: ETV5 (Homo sapiens, UniProt P41161 1-510); details: protein: recombinant; tags: N-terminal GST; dsDNA, one strand shown
Sequence of ETV5 (P41161 whole entry): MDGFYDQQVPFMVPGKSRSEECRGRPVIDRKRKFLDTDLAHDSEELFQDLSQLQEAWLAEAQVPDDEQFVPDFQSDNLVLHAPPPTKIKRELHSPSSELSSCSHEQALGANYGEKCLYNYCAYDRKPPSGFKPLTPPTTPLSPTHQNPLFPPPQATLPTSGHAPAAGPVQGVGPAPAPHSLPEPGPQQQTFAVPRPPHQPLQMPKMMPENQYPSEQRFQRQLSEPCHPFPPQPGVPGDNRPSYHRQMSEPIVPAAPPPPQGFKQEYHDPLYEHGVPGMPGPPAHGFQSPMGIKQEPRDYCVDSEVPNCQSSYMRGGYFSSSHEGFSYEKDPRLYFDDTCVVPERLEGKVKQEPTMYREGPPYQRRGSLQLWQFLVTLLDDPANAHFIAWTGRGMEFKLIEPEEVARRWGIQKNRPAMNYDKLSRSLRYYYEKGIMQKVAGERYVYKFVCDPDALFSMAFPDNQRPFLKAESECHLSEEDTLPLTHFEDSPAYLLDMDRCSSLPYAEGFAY
Summary of the method: as §1

[3] = target: HSF1 (Homo sapiens, UniProt Q00613 1-529); details: protein: recombinant; tags: N-terminal GST; chain copies: 3; dsDNA, one strand shown
Sequence of HSF1 (Q00613 whole entry): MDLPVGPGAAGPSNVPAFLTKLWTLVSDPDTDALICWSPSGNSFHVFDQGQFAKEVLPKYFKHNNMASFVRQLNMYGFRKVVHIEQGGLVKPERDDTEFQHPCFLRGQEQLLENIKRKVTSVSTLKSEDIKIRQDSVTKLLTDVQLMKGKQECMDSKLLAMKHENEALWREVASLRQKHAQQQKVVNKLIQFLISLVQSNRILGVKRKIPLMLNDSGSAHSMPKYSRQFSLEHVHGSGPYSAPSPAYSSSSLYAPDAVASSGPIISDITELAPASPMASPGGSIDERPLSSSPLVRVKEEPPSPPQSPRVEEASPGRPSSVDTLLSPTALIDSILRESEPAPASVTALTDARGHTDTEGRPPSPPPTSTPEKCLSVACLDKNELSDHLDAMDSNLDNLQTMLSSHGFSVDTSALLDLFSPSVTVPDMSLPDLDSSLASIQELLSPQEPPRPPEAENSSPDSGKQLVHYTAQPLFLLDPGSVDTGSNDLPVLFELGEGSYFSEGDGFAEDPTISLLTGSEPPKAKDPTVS
Summary of the method: as §1

[4] = target: T2, SPIC (Homo sapiens, UniProt Q8N5J4 1-248); details: protein: recombinant; tags: N-terminal GST; dsDNA, one strand shown
T2 sequence: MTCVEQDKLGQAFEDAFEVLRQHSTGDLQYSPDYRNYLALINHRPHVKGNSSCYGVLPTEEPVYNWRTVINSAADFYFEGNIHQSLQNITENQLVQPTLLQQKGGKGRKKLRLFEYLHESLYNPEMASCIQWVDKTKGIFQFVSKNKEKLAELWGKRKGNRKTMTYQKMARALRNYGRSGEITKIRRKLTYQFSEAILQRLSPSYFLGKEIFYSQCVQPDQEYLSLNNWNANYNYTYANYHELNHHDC
Summary of the method: as §1

[5] = target: ELF4 (Homo sapiens, UniProt Q99607 1-663); details: protein: recombinant; tags: N-terminal GST; dsDNA, one strand shown
Sequence of ELF4 (Q99607 whole entry): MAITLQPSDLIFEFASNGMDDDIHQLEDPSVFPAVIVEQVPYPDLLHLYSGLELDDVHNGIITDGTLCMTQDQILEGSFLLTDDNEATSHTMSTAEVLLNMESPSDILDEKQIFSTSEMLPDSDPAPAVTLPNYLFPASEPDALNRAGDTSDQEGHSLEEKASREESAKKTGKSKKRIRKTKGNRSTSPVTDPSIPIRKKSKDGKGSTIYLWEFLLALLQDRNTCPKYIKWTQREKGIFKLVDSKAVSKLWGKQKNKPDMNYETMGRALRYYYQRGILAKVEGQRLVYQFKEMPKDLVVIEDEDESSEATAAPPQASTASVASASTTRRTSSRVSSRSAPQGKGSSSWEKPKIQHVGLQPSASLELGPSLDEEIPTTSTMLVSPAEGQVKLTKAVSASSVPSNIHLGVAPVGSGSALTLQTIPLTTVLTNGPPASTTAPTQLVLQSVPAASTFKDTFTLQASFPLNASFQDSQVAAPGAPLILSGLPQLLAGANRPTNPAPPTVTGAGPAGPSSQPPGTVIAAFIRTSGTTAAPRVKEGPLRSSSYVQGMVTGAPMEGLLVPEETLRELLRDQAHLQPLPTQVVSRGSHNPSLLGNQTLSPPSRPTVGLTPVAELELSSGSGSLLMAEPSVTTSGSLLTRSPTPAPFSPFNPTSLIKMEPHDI
Summary of the method: as §1

[6] = target: T3, ELK4 (Homo sapiens, UniProt P28324-2 1-405); details: protein: recombinant; tags: N-terminal GST; dsDNA, one strand shown
T3 sequence: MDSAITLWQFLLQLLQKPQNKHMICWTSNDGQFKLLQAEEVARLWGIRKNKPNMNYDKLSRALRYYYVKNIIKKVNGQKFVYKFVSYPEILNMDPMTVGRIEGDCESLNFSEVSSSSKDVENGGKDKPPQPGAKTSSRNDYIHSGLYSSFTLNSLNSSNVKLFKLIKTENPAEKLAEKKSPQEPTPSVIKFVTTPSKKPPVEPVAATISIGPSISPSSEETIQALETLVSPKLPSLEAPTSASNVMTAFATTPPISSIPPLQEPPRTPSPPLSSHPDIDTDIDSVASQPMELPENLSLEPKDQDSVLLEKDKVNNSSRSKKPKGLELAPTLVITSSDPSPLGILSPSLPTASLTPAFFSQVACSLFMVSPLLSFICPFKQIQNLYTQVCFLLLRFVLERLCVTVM
Summary of the method: as §1

[7] = target: T4, ETV2 (Homo sapiens, UniProt O00321 1-342); details: protein: recombinant; tags: N-terminal GST; dsDNA, one strand shown
T4 sequence: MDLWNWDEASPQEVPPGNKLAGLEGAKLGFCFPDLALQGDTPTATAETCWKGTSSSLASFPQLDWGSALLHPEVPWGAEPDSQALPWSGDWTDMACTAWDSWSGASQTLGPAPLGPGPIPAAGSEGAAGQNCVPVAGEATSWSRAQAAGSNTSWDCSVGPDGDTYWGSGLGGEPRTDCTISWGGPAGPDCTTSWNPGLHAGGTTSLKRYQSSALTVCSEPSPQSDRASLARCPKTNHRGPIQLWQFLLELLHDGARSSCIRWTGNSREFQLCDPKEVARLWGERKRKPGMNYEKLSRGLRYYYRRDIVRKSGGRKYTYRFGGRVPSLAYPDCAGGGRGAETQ
Summary of the method: as §1

[8] = target: T5, ELF3 (Homo sapiens, UniProt P78545 1-371); details: protein: recombinant; tags: N-terminal GST; dsDNA, one strand shown
T5 sequence: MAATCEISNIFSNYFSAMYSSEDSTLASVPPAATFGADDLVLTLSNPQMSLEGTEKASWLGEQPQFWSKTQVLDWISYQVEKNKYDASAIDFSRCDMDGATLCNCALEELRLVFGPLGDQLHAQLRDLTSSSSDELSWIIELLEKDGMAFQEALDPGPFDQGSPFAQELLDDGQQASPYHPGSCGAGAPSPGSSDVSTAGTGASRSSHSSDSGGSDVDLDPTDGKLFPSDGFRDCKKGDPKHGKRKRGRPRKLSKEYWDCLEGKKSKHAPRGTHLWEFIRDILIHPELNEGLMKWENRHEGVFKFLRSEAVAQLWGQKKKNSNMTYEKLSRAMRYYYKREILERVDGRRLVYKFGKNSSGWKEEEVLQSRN
Summary of the method: as §1

[9] = target: CRX (Homo sapiens, UniProt O43186 1-299); details: protein: recombinant; tags: N-terminal GST; dsDNA, one strand shown
Sequence of CRX (O43186 whole entry): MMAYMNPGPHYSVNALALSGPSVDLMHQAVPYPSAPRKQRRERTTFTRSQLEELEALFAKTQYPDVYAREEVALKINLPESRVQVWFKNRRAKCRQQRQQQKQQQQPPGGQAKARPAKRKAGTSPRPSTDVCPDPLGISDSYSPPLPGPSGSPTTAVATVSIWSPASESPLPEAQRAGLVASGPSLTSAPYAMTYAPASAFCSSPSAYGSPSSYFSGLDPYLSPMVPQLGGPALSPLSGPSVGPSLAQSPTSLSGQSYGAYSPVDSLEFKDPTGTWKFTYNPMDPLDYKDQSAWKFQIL
Summary of the method: as §1

[10] = target: ETV1 (Homo sapiens, UniProt P50549 1-477); details: protein: recombinant; tags: N-terminal GST; dsDNA, one strand shown
Sequence of ETV1 (P50549 whole entry): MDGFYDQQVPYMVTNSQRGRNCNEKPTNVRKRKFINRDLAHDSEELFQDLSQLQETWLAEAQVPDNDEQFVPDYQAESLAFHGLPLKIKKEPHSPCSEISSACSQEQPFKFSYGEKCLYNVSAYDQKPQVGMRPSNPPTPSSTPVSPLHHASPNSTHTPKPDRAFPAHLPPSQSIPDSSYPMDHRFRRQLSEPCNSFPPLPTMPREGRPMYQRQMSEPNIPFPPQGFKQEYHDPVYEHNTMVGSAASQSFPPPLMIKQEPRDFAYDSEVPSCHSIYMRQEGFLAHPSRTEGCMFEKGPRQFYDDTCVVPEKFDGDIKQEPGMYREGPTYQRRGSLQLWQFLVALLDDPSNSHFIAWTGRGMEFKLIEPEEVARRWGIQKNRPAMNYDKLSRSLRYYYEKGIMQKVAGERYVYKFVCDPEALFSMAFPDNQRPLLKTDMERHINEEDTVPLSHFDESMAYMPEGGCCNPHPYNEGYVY
Summary of the method: as §1

[11] = target: T6, ERF (Homo sapiens, UniProt P50548 1-548); details: protein: recombinant; tags: N-terminal GST; dsDNA, one strand shown
T6 sequence: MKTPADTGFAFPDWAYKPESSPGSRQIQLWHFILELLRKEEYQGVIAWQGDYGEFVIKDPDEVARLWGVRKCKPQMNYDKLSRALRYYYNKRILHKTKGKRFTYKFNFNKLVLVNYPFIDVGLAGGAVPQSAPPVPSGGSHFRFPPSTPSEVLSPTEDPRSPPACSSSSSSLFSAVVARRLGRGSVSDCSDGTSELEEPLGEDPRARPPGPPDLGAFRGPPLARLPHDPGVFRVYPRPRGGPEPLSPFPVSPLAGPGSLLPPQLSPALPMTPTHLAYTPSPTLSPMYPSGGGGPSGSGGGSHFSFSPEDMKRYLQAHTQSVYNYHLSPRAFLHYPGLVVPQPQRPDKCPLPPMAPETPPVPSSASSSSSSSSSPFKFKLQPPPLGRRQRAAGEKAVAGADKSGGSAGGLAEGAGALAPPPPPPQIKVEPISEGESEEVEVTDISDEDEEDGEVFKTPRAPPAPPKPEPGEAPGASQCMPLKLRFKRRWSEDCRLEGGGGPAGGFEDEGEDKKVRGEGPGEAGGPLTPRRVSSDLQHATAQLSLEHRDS
Summary of the method: as §1

[12] = target: T7, ETV3L (Homo sapiens, UniProt Q6ZN32 1-361); details: protein: recombinant; tags: N-terminal GST; dsDNA, one strand shown
T7 sequence: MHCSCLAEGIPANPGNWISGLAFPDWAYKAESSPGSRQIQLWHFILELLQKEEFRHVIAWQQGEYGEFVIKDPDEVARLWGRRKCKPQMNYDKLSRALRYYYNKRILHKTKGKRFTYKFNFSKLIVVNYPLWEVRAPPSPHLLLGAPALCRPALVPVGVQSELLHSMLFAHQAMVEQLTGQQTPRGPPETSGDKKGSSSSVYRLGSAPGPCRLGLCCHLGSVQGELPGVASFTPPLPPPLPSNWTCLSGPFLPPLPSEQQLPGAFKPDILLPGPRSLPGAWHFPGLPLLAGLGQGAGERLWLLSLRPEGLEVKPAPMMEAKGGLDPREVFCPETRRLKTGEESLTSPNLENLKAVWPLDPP
Summary of the method: as §1

[13] = target: T8, ETS2 (Homo sapiens, UniProt P15036 1-469); details: protein: recombinant; tags: N-terminal GST; dsDNA, one strand shown
T8 sequence: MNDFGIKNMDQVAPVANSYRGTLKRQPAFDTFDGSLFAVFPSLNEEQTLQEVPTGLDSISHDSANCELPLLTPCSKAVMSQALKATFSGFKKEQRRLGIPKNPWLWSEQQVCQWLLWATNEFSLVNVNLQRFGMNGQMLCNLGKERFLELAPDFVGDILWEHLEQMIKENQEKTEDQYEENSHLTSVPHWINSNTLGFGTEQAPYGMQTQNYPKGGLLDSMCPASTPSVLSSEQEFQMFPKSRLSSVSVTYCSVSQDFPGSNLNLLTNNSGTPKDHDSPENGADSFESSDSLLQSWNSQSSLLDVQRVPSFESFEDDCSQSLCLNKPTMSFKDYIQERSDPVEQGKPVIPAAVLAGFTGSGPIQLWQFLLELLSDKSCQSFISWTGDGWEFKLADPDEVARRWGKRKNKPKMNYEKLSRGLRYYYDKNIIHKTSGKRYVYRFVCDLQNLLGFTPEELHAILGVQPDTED
Summary of the method: as §1

[14] = target: T9, SPDEF (Homo sapiens, UniProt O95238 1-335); details: protein: recombinant; tags: N-terminal GST; dsDNA, one strand shown
T9 sequence: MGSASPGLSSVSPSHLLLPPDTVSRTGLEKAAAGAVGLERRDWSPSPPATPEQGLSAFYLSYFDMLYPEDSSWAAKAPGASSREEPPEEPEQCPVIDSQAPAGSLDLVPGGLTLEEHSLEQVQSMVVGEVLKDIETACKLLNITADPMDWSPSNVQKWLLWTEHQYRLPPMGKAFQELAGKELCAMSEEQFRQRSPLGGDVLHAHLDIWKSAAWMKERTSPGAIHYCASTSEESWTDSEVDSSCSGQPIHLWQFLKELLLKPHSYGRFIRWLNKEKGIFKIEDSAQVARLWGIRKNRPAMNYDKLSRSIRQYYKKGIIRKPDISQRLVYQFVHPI
Summary of the method: as §1

[15] = target: T10, ETV7 (Homo sapiens, UniProt Q9Y603 1-341); details: protein: recombinant; tags: N-terminal GST; dsDNA, one strand shown
T10 sequence: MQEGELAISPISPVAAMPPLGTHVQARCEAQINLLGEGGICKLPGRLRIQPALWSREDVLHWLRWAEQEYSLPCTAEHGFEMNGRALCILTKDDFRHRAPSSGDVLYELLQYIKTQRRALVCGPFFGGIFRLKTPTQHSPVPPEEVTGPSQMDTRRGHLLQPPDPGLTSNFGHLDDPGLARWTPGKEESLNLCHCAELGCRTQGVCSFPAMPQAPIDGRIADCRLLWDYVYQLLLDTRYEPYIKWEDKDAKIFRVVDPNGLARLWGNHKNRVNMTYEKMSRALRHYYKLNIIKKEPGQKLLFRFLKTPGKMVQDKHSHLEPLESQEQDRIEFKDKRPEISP
Summary of the method: as §1

[16] = target: T11, ELF5 (Homo sapiens, UniProt Q9UKW6-2 1-255); details: protein: recombinant; tags: N-terminal GST; dsDNA, one strand shown
T11 sequence: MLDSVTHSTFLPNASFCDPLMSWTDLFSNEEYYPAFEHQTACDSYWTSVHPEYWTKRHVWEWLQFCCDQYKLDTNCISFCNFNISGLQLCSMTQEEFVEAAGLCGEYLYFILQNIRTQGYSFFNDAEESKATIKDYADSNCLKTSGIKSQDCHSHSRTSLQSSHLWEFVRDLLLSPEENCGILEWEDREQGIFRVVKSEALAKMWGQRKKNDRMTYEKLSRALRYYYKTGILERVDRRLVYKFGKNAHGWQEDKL
Summary of the method: as §1

[17] = target: T12, ETV3 (Homo sapiens, UniProt P41162-2 1-143); details: protein: recombinant; tags: N-terminal GST; dsDNA, one strand shown
T12 sequence: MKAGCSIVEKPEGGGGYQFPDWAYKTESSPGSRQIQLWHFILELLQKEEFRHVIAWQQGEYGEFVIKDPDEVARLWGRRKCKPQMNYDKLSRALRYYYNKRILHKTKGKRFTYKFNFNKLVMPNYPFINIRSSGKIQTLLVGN
Summary of the method: as §1

[18] = target: ETV6 (Homo sapiens, UniProt P41212 1-452); details: protein: recombinant; tags: N-terminal GST; dsDNA, one strand shown
Sequence of ETV6 (P41212 whole entry): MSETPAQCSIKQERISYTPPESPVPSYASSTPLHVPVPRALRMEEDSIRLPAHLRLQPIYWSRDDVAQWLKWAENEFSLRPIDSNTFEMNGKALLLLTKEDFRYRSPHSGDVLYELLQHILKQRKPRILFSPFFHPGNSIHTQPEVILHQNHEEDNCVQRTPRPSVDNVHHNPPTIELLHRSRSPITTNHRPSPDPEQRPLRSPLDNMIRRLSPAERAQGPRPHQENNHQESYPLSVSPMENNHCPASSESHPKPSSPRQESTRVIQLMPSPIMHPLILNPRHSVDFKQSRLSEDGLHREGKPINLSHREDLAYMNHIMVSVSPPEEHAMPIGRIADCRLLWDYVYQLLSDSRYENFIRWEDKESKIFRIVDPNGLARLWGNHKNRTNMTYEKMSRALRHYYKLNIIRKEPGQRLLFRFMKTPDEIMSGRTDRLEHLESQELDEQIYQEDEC
Summary of the method: as §1

## ACCTTT
[1]
  binding signal: 1.45 fold enrichment (6-mer frequency, TF over GST control)
[2]
  binding signal: 1.36 fold enrichment (6-mer frequency, TF over GST control)
[3]
  binding signal: 1.36 fold enrichment (6-mer frequency, TF over GST control)
[4]
  binding signal: 1.58 fold enrichment (6-mer frequency, TF over GST control)
[5]
  binding signal: 1.42 fold enrichment (6-mer frequency, TF over GST control)
[6]
  binding signal: 1.49 fold enrichment (6-mer frequency, TF over GST control)
[7]
  binding signal: 1.31 fold enrichment (6-mer frequency, TF over GST control)
[8]
  binding signal: 1.32 fold enrichment (6-mer frequency, TF over GST control)
[9]
  binding signal: 1.3 fold enrichment (6-mer frequency, TF over GST control)
[10]
  binding signal: 1.43 fold enrichment (6-mer frequency, TF over GST control)
[11]
  binding signal: 1.52 fold enrichment (6-mer frequency, TF over GST control)
[12]
  binding signal: 1.41 fold enrichment (6-mer frequency, TF over GST control)
[13]
  binding signal: 1.48 fold enrichment (6-mer frequency, TF over GST control)
[14]
  binding signal: 1.34 fold enrichment (6-mer frequency, TF over GST control)
[15]
  binding signal: 1.36 fold enrichment (6-mer frequency, TF over GST control)
[16]
  binding signal: 1.45 fold enrichment (6-mer frequency, TF over GST control)
[17]
  binding signal: 1.42 fold enrichment (6-mer frequency, TF over GST control)
[18]
  binding signal: 1.48 fold enrichment (6-mer frequency, TF over GST control)
